Experimental data as given in PubChem BioAssay (NCATS).
Records with an inconclusive call do not appear. Unless noted, calls follow the shape of the dose curve; as a rule, active = well fitted curve in either direction with a large enough effect (not every such curve was filed as active); inconclusive = small, poorly fitted or top-dose-only effect, or another doubt; inactive = flat fitted curve, though single readings scatter.

Tests used:
[1] = AP1 Signaling Pathway (AID 357); conditions: ME-180 AP-1-bla reporter, EGF-induced, beta-lactamase ratio, 5 h; at 17.2 µM (top of the series) unless noted;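 also: ME-180 reporter cells stimulated with EGF at its EC50 level; % is scaled to controls: 0 for no effect and ±100 for the full control effect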
Summary of the method: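 Modulation of EGF-driven AP-1 transcription was assessed with a beta-lactamase reporter in ME-180 cells. Compound and EC50 EGF were co-incubated 5 hours at 37 °C before 2.5-hour CCF4 loading at room temperature and dual-emission reading.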

[2] = NFAT Signaling Pathway (AID 444); conditions: Jurkat NFAT-bla M1, carbachol, beta-lactamase ratio, 5 h; at 17.2 µM (top of the series) unless noted;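 also: carbachol stimulus at about its EC50 of 1 µM final; % is scaled to controls: 0 for no effect and ±100 for the full control effect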
Summary of the method: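 Read-out: CCF4 FRET ratio (460 nm/530 nm) after 1 h RT dye loading, used for %activity and AC50 from titration series. Cells: Jurkat NFAT-β-lactamase/M1 line, treated with compound plus 1 uM carbachol for 5 h, 37 °C.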

[3] = Stat Signaling Pathway (AID 446); conditions: ME-180 SIE beta-lactamase reporter, IL-6 stimulated, 5 h; at 17.2 µM (top of the series) unless noted;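 also: ME-180 cervical cancer cells given 40 pM IL-6 alongside compound; SIE-controlled beta-lactamase reporter measured as 460/530 nm FRET emission ratio; % is scaled to controls: 0 for no effect and ±100 for the full control effect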
Summary of the method: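 Reporter line: ME-180 cervical carcinoma, SIE-beta-lactamase. Treatment: compound with 40 pM IL-6, 5 hrs, 37 C, in low-serum OPTI-MEM with 10 mM HEPES pH 7.3. Detection: 460/530 nm fluorescence.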

[4] = target: Glucocorticoid receptor (Homo sapiens) (UniProt P04150); assay: GR-GFP Redistribution (AID 450;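 active = compounds whose dose series gives a full or clear partial fitted curve of increased nuclear translocation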; also: potency is read from the fitted curve at half-maximal effect)
Chain of Glucocorticoid receptor (Homo sapiens) (P04150 whole entry, looked up): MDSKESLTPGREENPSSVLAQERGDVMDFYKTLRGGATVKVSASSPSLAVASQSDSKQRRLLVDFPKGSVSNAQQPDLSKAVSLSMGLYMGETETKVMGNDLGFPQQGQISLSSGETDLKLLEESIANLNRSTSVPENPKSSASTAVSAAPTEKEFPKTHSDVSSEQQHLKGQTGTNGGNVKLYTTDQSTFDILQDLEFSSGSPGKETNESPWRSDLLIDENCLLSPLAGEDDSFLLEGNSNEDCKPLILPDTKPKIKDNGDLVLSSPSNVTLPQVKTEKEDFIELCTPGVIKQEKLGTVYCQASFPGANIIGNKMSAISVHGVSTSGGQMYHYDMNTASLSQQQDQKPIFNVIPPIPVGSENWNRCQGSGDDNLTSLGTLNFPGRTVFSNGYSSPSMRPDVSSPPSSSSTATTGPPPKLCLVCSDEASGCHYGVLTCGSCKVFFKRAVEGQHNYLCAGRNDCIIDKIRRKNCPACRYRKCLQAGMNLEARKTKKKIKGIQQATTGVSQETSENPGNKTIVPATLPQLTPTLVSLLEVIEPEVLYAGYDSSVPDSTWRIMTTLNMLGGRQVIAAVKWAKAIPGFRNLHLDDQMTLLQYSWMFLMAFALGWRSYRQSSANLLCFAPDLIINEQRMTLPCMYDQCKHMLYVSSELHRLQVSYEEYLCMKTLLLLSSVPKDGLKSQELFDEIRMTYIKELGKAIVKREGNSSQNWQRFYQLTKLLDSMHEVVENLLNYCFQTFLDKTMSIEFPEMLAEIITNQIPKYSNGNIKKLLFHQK

Nc1ccc2oc3ncccc3c(=O)c2c1
inactive: activity change, negative = inhibition [1] 7.58% | activity change, negative = inhibition [2] 10.7% | activity, negative = inhibition [3] -3.84% | Potency [4] > 20.6 µM

CC(=O)/C(C#N)=C1\NC(=O)C(Cc2ccccc2Cl)S1 (stereo not given)
inactive: activity change, negative = inhibition [1] 8.76% | activity change, negative = inhibition [2] -3.03% | activity, negative = inhibition [3] -6.04% | Potency [4] > 20.6 µM

C=CC(O)Cc1c(C)n[nH]c1C (stereo not given)
inactive: activity change, negative = inhibition [1] 18.3% | activity change, negative = inhibition [2] 4.36% | activity, negative = inhibition [3] 7.01% | Potency [4] > 20.6 µM

N#C/C(C(=O)NCc1ccccc1)=C1\SC(CCO)C(=O)N1c1ccccc1 (stereo not given)
inactive: activity change, negative = inhibition [1] -9.75% | activity change, negative = inhibition [2] 10.3% | activity, negative = inhibition [3] -2.91% | Potency [4] > 20.6 µM

Cc1cc(C)nc(N(C#N)CC(=O)N(c2ccccc2)C(C)C)n1
inactive: activity change, negative = inhibition [1] -11% | activity change, negative = inhibition [2] 4.64% | activity, negative = inhibition [3] 7.49% | Potency [4] > 20.6 µM

Cc1ccc(-n2ncc3c(NCCCN4CCCC4=O)ncnc32)c(C)c1
inactive: activity change, negative = inhibition [1] -15.8% | activity change, negative = inhibition [2] 11.5% | activity, negative = inhibition [3] 9.31% | Potency [4] > 20.6 µM

COc1ccc(OC)c(C(O)c2coc3ccc(O)c(CN4CCOCC4)c23)c1 (stereo not given)
inactive: activity change, negative = inhibition [1] 0.618% | activity change, negative = inhibition [2] -10.4% | activity, negative = inhibition [3] -5.12% | Potency [4] > 20.6 µM

Nc1ccc2oc(-c3ccccc3Cl)nc2c1
inactive: activity change, negative = inhibition [1] -0.869% | activity change, negative = inhibition [2] 15.3% | activity, negative = inhibition [3] 2.57% | Potency [4] > 20.6 µM

Cc1cc(-c2ccc(F)cc2)nc2cc(C(N)=O)nn12
inactive: activity change, negative = inhibition [1] -15.1% | activity change, negative = inhibition [2] -2.99% | activity, negative = inhibition [3] -7.09% | Potency [4] > 20.6 µM

CCOc1ccc(Br)cc1CC(=O)O
inactive: activity change, negative = inhibition [1] 8.45% | activity change, negative = inhibition [2] -5.28% | activity, negative = inhibition [3] 12.6% | Potency [4] > 20.6 µM

CCOC(=O)c1ccc(CSc2ncn[nH]2)o1
inactive: activity change, negative = inhibition [1] 0.882% | activity change, negative = inhibition [2] -2.95% | activity, negative = inhibition [3] 5.39% | Potency [4] > 20.6 µM

CCC1=Nc2ccccc2NC2=C1C(=O)CCC2
inactive: activity change, negative = inhibition [1] 16.1% | activity change, negative = inhibition [2] -0.948% | activity, negative = inhibition [3] -3.13% | Potency [4] > 20.6 µM

CCOC(=O)CSC1=C(C#N)C(c2ccc3c(c2)OCO3)CC(=O)N1 (stereo not given)
inactive: activity change, negative = inhibition [1] -5.02% | activity change, negative = inhibition [2] 4.11% | activity, negative = inhibition [3] 3.81% | Potency [4] > 20.6 µM

CCCCOc1ccc(C2CC(=O)N(C)C2=O)cc1 (stereo not given)
inactive: activity change, negative = inhibition [1] -14.6% | activity change, negative = inhibition [2] -3.42% | activity, negative = inhibition [3] 4.12% | Potency [4] > 20.6 µM

c1cc2c(cc1C1=Nn3c(nnc3C3CCCCC3)SC1)OCO2
inactive: activity change, negative = inhibition [1] -22.3% | activity change, negative = inhibition [2] 14.4% | activity, negative = inhibition [3] -7.03% | Potency [4] > 20.6 µM

COc1cccc(OC)c1-c1nn2c(-c3ccccc3Cl)nnc2s1
inactive: activity change, negative = inhibition [1] -22.5% | activity change, negative = inhibition [2] -8.73% | activity, negative = inhibition [3] -3.22% | Potency [4] > 20.6 µM

CCOC(=O)CSC1=C(C#N)C(c2ccc(C)cc2)C(C(=O)OC)C(=O)N1 (stereo not given)
inactive: activity change, negative = inhibition [1] 8.51% | activity change, negative = inhibition [2] 6.97% | activity, negative = inhibition [3] -7.08% | Potency [4] > 20.6 µM

CC1(C)Cc2c(sc3nc(SCC(=O)NCc4ccco4)n(-c4ccccc4)c(=O)c23)CS1
inactive: activity change, negative = inhibition [1] -19.4% | activity change, negative = inhibition [2] -13.9% | activity, negative = inhibition [3] -26.5% | Potency [4] > 20.6 µM

CN1CCN(/C=N/c2sc3c(c2C#N)CCCCC3)CC1
inactive: activity change, negative = inhibition [1] 4.68% | activity change, negative = inhibition [2] 11.9% | activity, negative = inhibition [3] -3.82% | Potency [4] > 20.6 µM

Cn1c(=NCC(O)COc2ccccc2)sc2ccccc21 (stereo not given)
inactive: activity change, negative = inhibition [1] -7.25% | activity change, negative = inhibition [2] -13.4% | activity, negative = inhibition [3] 8.49% | Potency [4] > 20.6 µM

COc1cccc(C(=O)N2CCN(Cc3ccccn3)CC2)c1OC
inactive: activity change, negative = inhibition [1] 2.17% | activity change, negative = inhibition [2] 7.94% | activity, negative = inhibition [3] 7.75% | Potency [4] > 20.6 µM

CSc1nc(C)cc(OCCNS(=O)(=O)c2cc(C)ccc2C)n1
inactive: activity change, negative = inhibition [1] -11.3% | activity change, negative = inhibition [2] -2.9% | activity, negative = inhibition [3] 1.66% | Potency [4] > 20.6 µM

CS(=O)(=O)CCC(C(=O)n1nnc2ccccc21)N1C(=O)c2ccccc2C1=O (stereo not given)
inactive: activity change, negative = inhibition [1] -2.33% | activity change, negative = inhibition [2] -13.1% | activity, negative = inhibition [3] -20.7% | Potency [4] > 20.6 µM

CCOC(=O)c1[nH]c2cc3c(cc2c1NC(=O)CN1CCC(C)CC1)OCO3
inactive: activity change, negative = inhibition [1] -11.2% | activity change, negative = inhibition [2] 3.83% | activity, negative = inhibition [3] -3.19% | Potency [4] > 20.6 µM

O=C(O)CC(C(=O)OCC1CCCO1)N1CCOCC1 (stereo not given)
inactive: activity change, negative = inhibition [1] 9.13% | activity change, negative = inhibition [2] -2.84% | activity, negative = inhibition [3] -0.575% | Potency [4] > 20.6 µM
